Assay [1] can be described thus: ATG_Sox_CIS: Attagene CIS-FACTORIAL HepG2 Assay for human SRY-box transcription factor (SOX) (AID 2282960). As to conditions: HepG2 Attagene cis-factorial SOX reporter, mRNA; actives raise or lower the signal. In short, it runs like this: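 Cells were transfected with reporter constructs under cis-regulatory promoters, then exposed to chemicals for 24 h. Reporter transcripts were quantified by fluorescence after RT-PCR and capillary electrophoresis; activity was fitted in both directions against DMSO.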

For assay [2], the target named is Transcription factor Sp1 (Homo sapiens) (UniProt P08047). Nature of the assay: ATG_Sp1_CIS: Attagene CIS-FACTORIAL HepG2 Assay for human Specificity Protein 1 (Sp1) (AID 2282961). As to conditions: HepG2 Sp1 cis-reporter transcription, actives raise or lower the signal. The procedure, abridged: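 Measures mRNA induction of an Sp1-linked reporter in HepG2 cells 24 h post-dosing. Multiplexed reporters read by RT-PCR and capillary electrophoresis; DMSO serves as negative control and baseline.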
Sequence of Transcription factor Sp1 (Homo sapiens) (P08047 whole entry, looked up): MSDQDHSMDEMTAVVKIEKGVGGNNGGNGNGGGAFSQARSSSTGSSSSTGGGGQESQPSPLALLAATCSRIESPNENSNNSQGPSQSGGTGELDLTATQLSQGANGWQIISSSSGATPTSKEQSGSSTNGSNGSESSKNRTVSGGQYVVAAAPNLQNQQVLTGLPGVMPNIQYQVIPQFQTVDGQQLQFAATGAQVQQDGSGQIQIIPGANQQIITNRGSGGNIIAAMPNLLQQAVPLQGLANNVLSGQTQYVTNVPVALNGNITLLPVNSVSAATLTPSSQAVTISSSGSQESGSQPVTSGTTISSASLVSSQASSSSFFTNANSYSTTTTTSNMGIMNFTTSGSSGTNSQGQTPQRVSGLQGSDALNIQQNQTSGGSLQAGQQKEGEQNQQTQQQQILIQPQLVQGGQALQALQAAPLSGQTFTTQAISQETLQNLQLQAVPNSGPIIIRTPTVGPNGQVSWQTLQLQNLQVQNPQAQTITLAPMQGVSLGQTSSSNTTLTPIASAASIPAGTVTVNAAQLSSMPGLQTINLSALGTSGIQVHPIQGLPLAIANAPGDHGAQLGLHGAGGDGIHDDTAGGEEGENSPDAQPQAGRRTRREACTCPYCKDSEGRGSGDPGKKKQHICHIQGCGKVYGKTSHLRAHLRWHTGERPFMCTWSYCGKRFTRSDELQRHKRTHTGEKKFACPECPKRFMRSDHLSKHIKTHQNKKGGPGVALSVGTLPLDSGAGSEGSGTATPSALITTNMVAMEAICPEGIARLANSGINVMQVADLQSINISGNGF

Assay [3] in a line: ATG_SREBP_CIS: Attagene CIS-FACTORIAL HepG2 Assay for human Sterol Regulatory Element Binding (SREBP) (AID 2282962). The note with it: HepG2 Attagene cis-factorial SREBP reporter, mRNA; actives raise or lower the signal. The procedure, abridged:
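Readout: fluorescent reporter-transcript peaks resolved by capillary electrophoresis after RT-PCR. Cells were human HepG2 carrying transfected cis-promoter reporter constructs, dosed for 24 h. Gain or loss of signal was fitted against DMSO controls.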

In assay [4] the target is Signal transducer and activator of transcription 3 (Homo sapiens) (UniProt P40763). As to the kind of experiment: ATG_STAT3_CIS: Attagene CIS-FACTORIAL HepG2 Assay for human Signal Transducer and Activator of Transcription 3 (STAT3) (AID 2282963). The note with it: HepG2, Attagene cis-factorial STAT3 reporter transcription; actives raise or lower the signal. In short, it runs like this: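 Uses human liver HepG2 transiently carrying cis-regulated reporter transcription units. Following 24 h dosing, reporter mRNA induction was detected by RT-PCR and capillary electrophoresis, analysed bidirectionally versus DMSO.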
Sequence of Signal transducer and activator of transcription 3 (Homo sapiens) (P40763 whole entry, looked up): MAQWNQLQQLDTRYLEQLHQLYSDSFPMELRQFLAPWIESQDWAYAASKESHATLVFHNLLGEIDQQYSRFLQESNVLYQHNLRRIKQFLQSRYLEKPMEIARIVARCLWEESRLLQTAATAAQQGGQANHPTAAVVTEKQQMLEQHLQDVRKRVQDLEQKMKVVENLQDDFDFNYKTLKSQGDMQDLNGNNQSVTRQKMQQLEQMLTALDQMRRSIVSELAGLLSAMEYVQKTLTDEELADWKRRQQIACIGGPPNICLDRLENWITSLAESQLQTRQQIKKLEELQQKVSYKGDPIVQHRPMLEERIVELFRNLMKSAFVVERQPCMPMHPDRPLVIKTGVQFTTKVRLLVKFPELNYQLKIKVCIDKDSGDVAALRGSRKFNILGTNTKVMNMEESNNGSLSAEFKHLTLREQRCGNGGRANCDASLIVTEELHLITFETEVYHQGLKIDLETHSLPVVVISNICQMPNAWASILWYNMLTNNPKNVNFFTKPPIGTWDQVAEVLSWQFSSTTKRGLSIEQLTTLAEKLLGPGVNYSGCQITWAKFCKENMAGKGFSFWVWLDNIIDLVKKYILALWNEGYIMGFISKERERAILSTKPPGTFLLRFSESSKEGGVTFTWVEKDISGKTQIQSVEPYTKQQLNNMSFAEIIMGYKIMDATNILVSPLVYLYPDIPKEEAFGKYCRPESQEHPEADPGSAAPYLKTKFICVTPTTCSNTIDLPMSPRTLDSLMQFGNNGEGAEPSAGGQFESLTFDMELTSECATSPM

A short description of assay [5]: ATG_TCF_b_cat_CIS: Attagene CIS-FACTORIAL HepG2 Assay for human T-Cell-Factor with beta-catenin (TCF/b-cat) (AID 2282965). As to conditions: HepG2 TCF/beta-catenin cis-reporter transcription, actives raise or lower the signal. The procedure, abridged: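 In this cis-format system, transfected HepG2 cells report endogenous transcription factor activity. Readout after 24 h exposure is reporter transcript abundance from RT-PCR and capillary electrophoresis, analysed for gain or loss of signal versus DMSO.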

The nature of assay [6]: ATG_TAL_CIS: Attagene CIS-FACTORIAL HepG2 Assay for human TAL Basal Promoter (AID 2282966).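 Note: background control endpoint measuring basal TAL promoter reporter mRNA not a specific factor.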 The note with it: HepG2 Attagene cis-factorial TAL promoter reporter; actives raise or lower the signal. The procedure, abridged: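 HepG2, transient MRTU transfection, 24 h compound exposure; RNA → oligo(dT) RT → PCR → 6-FAM primer extension → HpaI digest → CE fluorescence. Bidirectional curve fit vs DMSO. Background-control readout.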

The nature of assay [7]: ATG_TGFb_CIS: Attagene CIS-FACTORIAL HepG2 Assay for human Transforming Growth Factor (TGF) (AID 2282967). As to conditions: HepG2 Attagene CIS TGFb reporter, mRNA transcription; actives raise or lower the signal. The procedure, abridged:
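Readout: fluorescently labeled reporter cDNA fragments resolved by capillary electrophoresis after RT-PCR. Transfected HepG2 cells dosed for 24 h; endogenous TF activity at TGFB1-linked cis element; gain or loss fitted relative to DMSO.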

The target of assay [8] is Nuclear receptor subfamily 1 group I member 3 (Homo sapiens) (UniProt Q14994). Nature of the assay: ATG_CAR_TRANS: Attagene TRANS-FACTORIAL HepG2 Assay for human Constitutive Androstane Receptor (CAR) (AID 2282969; active = hit-call score of the fitted dose curve at least 0.9, where 1 is the maximum;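 note: activators raise reporter mRNA above DMSO so AC50 marks induction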). The note with it: HepG2 Attagene TRANS-FACTORIAL CAR reporter. In short, it runs like this:
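Steps: transient transfection of HepG2 with multiple GAL4-UAS reporter units; 24 h compound incubation; RNA isolation, RT-PCR, 6-FAM primer extension, HpaI digest; capillary electrophoresis. Gain-of-signal relative to DMSO negative control.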

The target in assay [9] is Estrogen receptor (Homo sapiens) (UniProt P03372). Nature of the assay: ATG_ERa_TRANS: Attagene TRANS-FACTORIAL HepG2 Assay for human Estrogen Receptor alpha (ERa) (AID 2282970; active = hit-call score of the fitted dose curve at least 0.9, where 1 is the maximum). As to conditions: HepG2 Attagene TRANS ERa GAL4 reporter, mRNA. In short, it runs like this: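 Reporter mRNA induction after 24 hours, detected by fluorescent RT-PCR and capillary electrophoresis, gives the read-out. Cells are HepG2 transiently transfected with GAL4-UAS reporter transcription units responding to chimeric NR-Gal4. Activity is taken as gain of signal over DMSO baseline.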
Sequence of Estrogen receptor (Homo sapiens) (P03372 whole entry, looked up, the tested form may be a part): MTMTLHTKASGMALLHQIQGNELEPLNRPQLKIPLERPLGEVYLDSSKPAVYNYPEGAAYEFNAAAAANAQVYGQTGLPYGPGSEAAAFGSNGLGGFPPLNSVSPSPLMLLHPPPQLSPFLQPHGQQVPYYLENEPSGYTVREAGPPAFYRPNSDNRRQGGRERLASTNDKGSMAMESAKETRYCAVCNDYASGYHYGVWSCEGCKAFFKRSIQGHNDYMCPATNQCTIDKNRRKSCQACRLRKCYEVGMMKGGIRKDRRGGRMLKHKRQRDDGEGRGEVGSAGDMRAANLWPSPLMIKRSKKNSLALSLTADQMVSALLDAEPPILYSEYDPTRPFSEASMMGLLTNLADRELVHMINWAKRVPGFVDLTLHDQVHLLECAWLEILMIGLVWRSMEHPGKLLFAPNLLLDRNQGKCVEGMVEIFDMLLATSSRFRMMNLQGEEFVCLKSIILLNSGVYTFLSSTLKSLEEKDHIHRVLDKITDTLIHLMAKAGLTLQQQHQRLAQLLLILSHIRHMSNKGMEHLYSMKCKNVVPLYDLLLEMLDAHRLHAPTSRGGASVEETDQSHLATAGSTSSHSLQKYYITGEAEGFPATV

Assay [10] has as its target X-box-binding protein 1 (Homo sapiens) (UniProt P17861). As to the kind of experiment: ATG_Xbp1_CIS: Attagene CIS-FACTORIAL HepG2 Assay for human X-box Binding Protein 1 (XBP1) (AID 2282972). As to conditions: HepG2 XBP1 cis-element reporter, Attagene multiplex; actives raise or lower the signal. The procedure, abridged:
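Read-out: fluorescent reporter mRNA fragments resolved by capillary electrophoresis after RT-PCR. Human HepG2 liver cells carried transfected cis-promoter reporter units and were exposed to chemicals for 24 hours. Gain or loss of signal fitted relative to DMSO baseline.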

For assay [11], the target named is Androgen receptor (Homo sapiens) (UniProt P10275). Nature of the assay: ATG_AR_TRANS: Attagene TRANS-FACTORIAL HepG2 Assay for human Androgen Receptor (AR) (AID 2282973; active = hit-call score of the fitted dose curve at least 0.9, where 1 is the maximum). The note with it: HepG2 Attagene TRANS-FACTORIAL AR reporter transcription. In short, it runs like this:
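Readout is reporter transcript abundance, quantified by fluorescent RT-PCR products separated on capillary electrophoresis. Human HepG2 liver cells carried transiently transfected NR-Gal4 chimera plus GAL4-UAS reporter constructs and were dosed for 24 h; activity scored upward versus DMSO.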

Assay [12] concerns the target Glucocorticoid receptor (Homo sapiens) (UniProt P04150). As to the kind of experiment: ATG_GR_TRANS: Attagene TRANS-FACTORIAL HepG2 Assay for human Glucocorticoid Receptor (GR) (AID 2282978; active = hit-call score of the fitted dose curve at least 0.9, where 1 is the maximum;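 note: activators score as hits since higher reporter transcript over DMSO is fitted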). As to conditions: HepG2 Attagene TRANS GR reporter, mRNA transcription. In short, it runs like this:
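Multiplexed TRANS reporter system, HepG2; 24 h exposure; RNA → oligo(dT) RT → reporter-specific PCR → 6-FAM primer extension → HpaI cut → CE fluorescence. Gain-of-signal vs DMSO.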

For assay [13], the target named is Bile acid receptor (Homo sapiens) (UniProt Q96RI1). As to the kind of experiment: ATG_FXR_TRANS: Attagene TRANS-FACTORIAL HepG2 Assay for Farnesoid X Receptor (FXR) (AID 2282979; active = hit-call score of the fitted dose curve at least 0.9, where 1 is the maximum;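 note: hits raise reporter mRNA above DMSO so AC50 marks FXR activation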). As to conditions: HepG2 Attagene TRANS FXR-GAL4 reporter transcription. In short, it runs like this:
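Read-out: fluorescent reporter transcripts quantified by capillary electrophoresis after RT-PCR of total RNA. Source cells were HepG2 transiently carrying chimeric NR-GAL4 plus GAL4-UAS reporter units, dosed 24 h. Activity fitted upward relative to DMSO baseline.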

Assay [14] can be described thus: ATG_VDRE_CIS: Attagene CIS-FACTORIAL HepG2 Assay for human Vitamin D Receptor Element (VDRE) (AID 2282968). As to conditions: HepG2 VDRE cis-reporter transcription, actives raise or lower the signal. The procedure, abridged: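 Transfected HepG2 reporter cells, chemical treatment 24 h. RNA isolated, cDNA amplified with reporter-specific primers, products analysed by capillary electrophoresis. Endpoint fitted in both directions versus DMSO.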

The target in assay [15] is Oxysterols receptor LXR-beta (Homo sapiens) (UniProt P55055). Nature of the assay: ATG_LXRb_TRANS: Attagene TRANS-FACTORIAL HepG2 Assay for human Liver X Receptor beta (LXRb) (AID 2282981; active = hit-call score of the fitted dose curve at least 0.9, where 1 is the maximum). As to conditions: HepG2 Attagene TRANS GAL4-LXRb reporter, mRNA. In short, it runs like this:
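Liver-derived HepG2 cells transfected with Gal4-responsive reporters were dosed for 24 h. Activation was scored as rise in reporter mRNA, by RT-PCR and capillary electrophoresis, above DMSO baseline.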

Assay [16] in a line: ATG_M_19_TRANS: Attagene TRANS-FACTORIAL HepG2 Assay for M19 Transcription Factor (Internal Marker) (AID 2282974; active = hit-call score of the fitted dose curve at least 0.9, where 1 is the maximum). As to conditions: HepG2 Attagene TRANS-FACTORIAL M19 internal marker reporter. In short, it runs like this:
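After transfection of HepG2 with GAL4-UAS-driven reporter constructs, cells are dosed for 24 h. Total RNA is reverse-transcribed, reporter sequences PCR-amplified and labelled, then HpaI-digested and sized by capillary electrophoresis.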

Assay [17] in a line: ATG_GAL4_TRANS: Attagene TRANS-FACTORIAL HepG2 Assay for GAL4 (Internal Marker) (AID 2282976; active = hit-call score of the fitted dose curve at least 0.9, where 1 is the maximum). As to conditions: HepG2 Attagene TRANS GAL4 internal marker reporter. In short, it runs like this: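 RT-PCR/capillary electrophoresis readout of reporter mRNA. HepG2, transient MRTU transfection (GAL4-UAS reporters), 24 h compound exposure. Background-control endpoint, positive direction vs DMSO baseline.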

Records with an inconclusive call do not appear. Calls of active or inactive are those of the source. Rule for the calls, unless noted: active = hit-call score of the fitted dose curve at least 0.9, where 1 is the maximum; inactive = score below 0.9.

Sequence of X-box-binding protein 1 (Homo sapiens) (P17861 whole entry, looked up, the tested form may be a part): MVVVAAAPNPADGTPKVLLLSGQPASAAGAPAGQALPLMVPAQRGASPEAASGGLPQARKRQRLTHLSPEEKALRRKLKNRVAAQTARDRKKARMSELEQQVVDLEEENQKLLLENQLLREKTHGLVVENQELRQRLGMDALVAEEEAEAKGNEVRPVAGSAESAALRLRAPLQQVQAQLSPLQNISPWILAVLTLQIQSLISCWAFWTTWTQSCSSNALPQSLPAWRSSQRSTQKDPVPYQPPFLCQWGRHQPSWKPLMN
Sequence of Nuclear receptor subfamily 1 group I member 3 (Homo sapiens) (Q14994 whole entry, looked up, the tested form may be a part): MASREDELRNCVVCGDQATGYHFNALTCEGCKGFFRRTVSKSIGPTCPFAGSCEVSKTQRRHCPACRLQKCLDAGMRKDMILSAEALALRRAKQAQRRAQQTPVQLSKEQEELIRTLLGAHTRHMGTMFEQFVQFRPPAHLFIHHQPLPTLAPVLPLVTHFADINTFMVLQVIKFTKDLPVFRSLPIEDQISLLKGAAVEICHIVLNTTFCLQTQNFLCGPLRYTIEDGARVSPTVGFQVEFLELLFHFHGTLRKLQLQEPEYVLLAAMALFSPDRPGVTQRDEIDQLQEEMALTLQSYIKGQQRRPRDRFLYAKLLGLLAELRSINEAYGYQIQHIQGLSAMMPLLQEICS
Sequence of Oxysterols receptor LXR-beta (Homo sapiens) (P55055 whole entry, looked up, the tested form may be a part): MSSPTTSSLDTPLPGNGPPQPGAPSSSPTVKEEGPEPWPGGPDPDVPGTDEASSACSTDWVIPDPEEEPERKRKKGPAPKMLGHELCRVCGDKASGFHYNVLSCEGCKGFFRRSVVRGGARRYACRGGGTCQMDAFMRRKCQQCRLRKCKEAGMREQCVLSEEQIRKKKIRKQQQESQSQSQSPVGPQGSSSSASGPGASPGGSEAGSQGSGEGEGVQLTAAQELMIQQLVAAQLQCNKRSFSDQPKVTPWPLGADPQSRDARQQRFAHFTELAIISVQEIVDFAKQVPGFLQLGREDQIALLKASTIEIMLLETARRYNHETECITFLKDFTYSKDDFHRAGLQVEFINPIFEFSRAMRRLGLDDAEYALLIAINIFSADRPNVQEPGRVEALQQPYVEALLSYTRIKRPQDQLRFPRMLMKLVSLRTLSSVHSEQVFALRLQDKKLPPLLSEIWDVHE
Sequence of Bile acid receptor (Homo sapiens) (Q96RI1 whole entry, looked up, the tested form may be a part): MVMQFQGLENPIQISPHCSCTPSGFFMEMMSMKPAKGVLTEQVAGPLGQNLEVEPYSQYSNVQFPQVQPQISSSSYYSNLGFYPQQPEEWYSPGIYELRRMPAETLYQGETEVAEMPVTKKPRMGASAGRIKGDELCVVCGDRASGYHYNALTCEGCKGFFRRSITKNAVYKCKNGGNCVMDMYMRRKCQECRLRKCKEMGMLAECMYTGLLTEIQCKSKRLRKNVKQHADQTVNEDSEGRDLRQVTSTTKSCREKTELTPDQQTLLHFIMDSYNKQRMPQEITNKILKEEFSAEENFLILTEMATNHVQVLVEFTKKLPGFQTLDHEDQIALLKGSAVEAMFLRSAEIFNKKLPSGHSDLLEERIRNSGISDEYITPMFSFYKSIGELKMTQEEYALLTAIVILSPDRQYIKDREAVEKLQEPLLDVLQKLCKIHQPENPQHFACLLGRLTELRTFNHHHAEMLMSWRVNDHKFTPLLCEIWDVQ
Sequence of Androgen receptor (Homo sapiens) (P10275 whole entry, looked up, the tested form may be a part): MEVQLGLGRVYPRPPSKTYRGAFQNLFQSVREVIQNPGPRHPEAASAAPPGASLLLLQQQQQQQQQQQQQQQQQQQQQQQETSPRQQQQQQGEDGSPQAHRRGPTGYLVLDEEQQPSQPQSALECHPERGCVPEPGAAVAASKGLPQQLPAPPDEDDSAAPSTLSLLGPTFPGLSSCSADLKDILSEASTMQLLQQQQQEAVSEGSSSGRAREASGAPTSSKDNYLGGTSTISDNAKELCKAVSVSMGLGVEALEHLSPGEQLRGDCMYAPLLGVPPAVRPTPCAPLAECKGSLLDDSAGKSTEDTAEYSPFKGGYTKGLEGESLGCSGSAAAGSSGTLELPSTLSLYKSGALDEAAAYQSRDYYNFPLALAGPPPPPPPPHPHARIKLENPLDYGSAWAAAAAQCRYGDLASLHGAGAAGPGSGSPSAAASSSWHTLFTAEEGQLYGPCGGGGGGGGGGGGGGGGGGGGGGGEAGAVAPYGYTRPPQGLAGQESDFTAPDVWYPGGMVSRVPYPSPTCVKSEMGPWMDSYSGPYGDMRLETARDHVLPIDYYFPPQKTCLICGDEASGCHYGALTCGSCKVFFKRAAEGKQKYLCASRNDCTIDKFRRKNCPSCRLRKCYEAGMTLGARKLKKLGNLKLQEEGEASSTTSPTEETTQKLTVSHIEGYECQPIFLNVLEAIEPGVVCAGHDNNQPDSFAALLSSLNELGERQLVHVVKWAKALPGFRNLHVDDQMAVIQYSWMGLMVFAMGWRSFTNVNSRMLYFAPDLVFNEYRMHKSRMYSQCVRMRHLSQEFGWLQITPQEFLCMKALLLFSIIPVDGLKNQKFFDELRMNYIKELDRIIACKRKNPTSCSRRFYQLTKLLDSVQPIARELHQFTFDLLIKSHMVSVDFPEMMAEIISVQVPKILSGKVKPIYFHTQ

With `Clc1ccc(COC(Cn2ccnc2)c2ccc(Cl)cc2Cl)cc1` (centres undefined), the outcome in assay [1], in assay [2], in assay [3], in [4], in assay [5] and in assay [6] was inactive. The compound was called inactive in [7], in [8], in [9], in assay [10], in assay [11] and in [12]. Further, the compound was called inactive in assay [13].

As to `c1cc[c]([Hg][c]2ccccc2)cc1`, the call in [1], in [3], in assay [4], in assay [5], in assay [6] and in assay [7] was inactive. For the same compound, the compound was called inactive in assay [9], in assay [11], in assay [13] and in [15]. Moreover, the concentration at half-maximal activity (AC50) (usually the midpoint of the concentration-response curve, whichever way the signal moves) in assay [2] is 24.5 µM (active); in [14], 27.3 µM (active); in assay [10], 18.7 µM (active).

`O=C(O)Cc1ccccc1`: the compound was classed as inactive in [1], in assay [2], in assay [3], in assay [4], in assay [5] and in assay [6]. The call in assay [7], in [14], in [8], in assay [9], in assay [10] and in assay [16] was inactive.

Consider `ClC1(Cl)C2(Cl)C3(Cl)C4(Cl)C(Cl)(Cl)C5(Cl)C3(Cl)C1(Cl)C5(Cl)C24Cl` (centres undefined), for which the compound was called inactive in [1], in assay [2], in assay [3], in assay [4], in [5] and in [6]. The outcome in [7], in [14], in assay [10], in assay [17] and in [15] was inactive.

Take `O=C(Nc1ccc2[nH]ccc2c1)c1cc2cc(F)ccc2n1Cc1cccc(F)c1`: the concentration at half-maximal activity (AC50) was 16.8 µM (active) in assay [1]; 14.7 µM (active) in assay [2]; 15.8 µM (active) in assay [5]; 11 µM (active) in assay [14]; 14.1 µM (active) in [10]. In addition, the result in assay [3], in assay [4], in [6], in assay [7], in assay [8] and in assay [9] was inactive. The call in [16] and in assay [17] was inactive.

`Nc1ccc(-c2ccc(N)c(Cl)c2)cc1Cl`: the compound was called inactive in [1], in assay [2], in [3], in assay [4], in assay [6] and in [7]. In addition, the compound was called inactive in assay [10], in assay [16], in [12] and in assay [15]. For the same compound, the values for the AC50 in assay [5] and in assay [14] were 4.63 µM (active) and 37.6 µM (active), respectively.

These data come from PubChem BioAssay (EPA / NIEHS).
